Source: PubChem BioAssay (Tox21)
Records with an inconclusive call do not appear. Entries that show only a call come without a potency. Unmarked numbers belong to inactive results. Calls of active or inactive are those of the source. The call rests on the fitted dose curve.

Test: p53 small molecule agonists, cell-based qHTS assay with human liver microsomes: qHTS cell viability counter screen (AID 1963579); further: nearly all actives have a fitted effect of over 45% in size
Outline: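 Metabolically activated exposure: compounds, human liver microsomes and NADPH (0.5 mg/mL final apiece) were added to p53RE-bla cells seeded 5 h earlier, left 16 h at 37 C, and then assessed for viability by CellTiter-Glo luminescence.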

SMILES	Potency	activity change, negative = cytotoxicity
CC1(C)S[C@@H]2[C@H](NC(=O)Cc3ccccc3)C(=O)N2[C@H]1C(=O)O (tested in a mixture with another compound)	inactive	–
CCC(=O)CC(C)CC (centres undefined)	–	-9.86% [at 0.249 µM]
CCN(CC)CCc1nc(-c2ccccc2)no1	inactive	–
CC(=O)OC1CCCCC1C(C)(C)C (centres undefined)	inactive	–
CCOC(=O)[C@H](CCc1ccccc1)N[C@@H](C)C(=O)N1CCC[C@H]1C(=O)O	inactive	–
CCC(CC)(CC(=O)Nc1cccc(/C=C/c2nc(C3CCC3)cs2)c1)C(=O)O	inactive	–
CCC(CO)(CO)COCC(CC)(CO)CO	inactive	–
CCc1nccnc1C	inactive	–
N=c1ccn2c(n1)O[C@H]1[C@H](O)[C@@H](CO)O[C@H]12	inactive	–
Cc1cc(NC(=O)C2=C(O)c3ccccc3S(=O)(=O)N2C)no1	inactive	–
Cc1ccccc1N1CCN(CCc2nnc3n2CCCC3)CC1	inactive	–
C=CN1CCCCCC1=O	inactive	–
COC(=O)C(c1ccccc1Cl)N1CCc2sccc2C1 (centres undefined)	inactive	–
CCCCCCCCCCCCSC	inactive	–
Clc1cccnc1	inactive	–
CNC(=O)c1cnn(-c2nc(N)c3ncn([C@@H]4O[C@H](CO)[C@@H](O)[C@H]4O)c3n2)c1	inactive	–
O=C(O)c1ccccc1NCCc1ccccc1	inactive	–

SMILES	Potency	activity change, negative = cytotoxicity
C[C@H]1O[C@H](O[C@H]2[C@H](O)[C@@H](O)[C@@H](O[C@H]3[C@H](O)[C@@H](O)[C@H](O)O[C@@H]3CO)O[C@@H]2CO)[C@H](O)[C@@H](O)[C@@H]1N[C@H]1C=C(CO)[C@@H](O)[C@H](O)[C@H]1O	inactive	–
N[C@H](C(=O)O)[C@@H](O)c1ccc(O)c(O)c1	inactive	–
Cc1c(F)cc2c(=O)c(C(=O)O)cn3c2c1CCC3C (centres undefined)	inactive	–
Cc1ccccc1N1C(=O)c2cc(S(N)(=O)=O)c(Cl)cc2NC1C (centres undefined)	inactive	–
O=C1OC(OC(=O)c2cccnc2Nc2cccc(C(F)(F)F)c2)c2ccccc21 (centres undefined)	inactive	–
Cc1ccc(S(=O)(=O)NC(=O)NN2CC3CCCC3C2)cc1 (centres undefined)	inactive	–
CC1CCC(C(C)CS)CC1S (centres undefined)	inactive	–
Cc1ccc(C)c(N)c1	inactive	–
CC(=O)C=O	inactive	–
CCCCCCCCCCCCCCCCCCN(C)C	inactive	–
N#Cc1ccc(C(=O)O)cc1	inactive	–
C=C(C)CCCC	inactive	–
CCN(CC)C(=O)Nc1ccc(OCC(O)CNC(C)(C)C)c(C(C)=O)c1 (centres undefined)	inactive	–
CCn1c2ccccc2c2cc([N+](=O)[O-])ccc21	inactive	–
OCCCCCCO	inactive	–
CC(C)c1ccc(C(=O)N=C(N)N)cc1S(C)(=O)=O	inactive	–
c1ccc(COCc2ccccc2)cc1	inactive	–
